Measurements reported in PubChem BioAssay (Tox21).
Records with an inconclusive call do not appear. Where a call stands in place of a potency, no number is given. Activity calls are given as the source filed them. Calls come from the whole dose curve; as a rule, active = well fitted activation curve with a large enough effect in the repeat runs; inconclusive = weak or mixed curves; inactive = flat fitted curve, though single readings scatter.

experiment: A CellTox Green Cytotoxicity Assay to monitor cytotoxicity in HEK293 cells - 16 hour (AID 1224888); settings: CellTox Green fluorescence; series mostly up to 76.8 µM; note: nearly all actives have a fitted effect of over 35% in size
Description: National Center for Advancing Translational Sciences [NCATS]
NIH Chemical Genomics Center [NCGC]
U.S. Environmental Protection Agency [EPA]
National Institutes of Environmental Health Sciences [NIEHS]
National Toxicology Program [NTP]
Cell-based models are critical for drug discovery. Determining the natural cytotoxic effects resulting from test compounds is an essential research activity. A CellTox Green Cytotoxicity Assay to monitor cytotoxicity in real time of continues cell culture during 40 hours of the compound treatment was used to screen Tox21 10K library compounds in Hek293 cells. CellTox Green Cytotoxicity Assay is a nonlytic, homogeneous, biofluorescent method to measure cytotoxicity in cell culture after experimental manipulation. The assay system uses a proprietary asymmetric cyanine dye that is excluded from viable cells but preferentially stains the dead cell's DNA. […] Viable cells produce no appreciable increases in fluorescence. Therefore, the fluorescence signal produced by the binding interaction with dead cell DNA is proportional to cytotoxicity.
The mixture of Hek293 cell suspension and reagents were dispensed at 600cells/6 ul/well in 1536-well tissue culture treated black solid bottom plates using a Multidrop dispenser. After the assay plates were incubated at a 37 C/5% CO2 incubator for 5 hours, 23 nL of compounds dissolved in DMSO, positive and negative controls was transferred to the assay plate by a pintool work station. The plates were incubated at 37 C for 40 hours. The fluorescence intensity were measured at 0h, 8h, 16h, 24h, 32h and 40h time points using ViewLux plate reader during compound treatment.
Potency is the fitted concentration of half-maximal effect.

SMILES	Potency	activity change
O=C1C=CC(=O)c2ccccc21	inactive	–
C[As+](C)(C)CC(=O)[O-]	inactive	–
CC(C)(O)c1cnn2c(-c3ccc(F)c(-c4c(F)cccc4C#N)c3)cnc2n1	inactive	–
CC(=O)c1cc(C(C)(C)C)cc2c1CCC2(C)C	inactive	–
Cc1cc(N=Nc2ccccc2C)ccc1N	inactive	–
O=C(CCCN1CCC2(CC1)C(=O)NCN2c1ccccc1)c1ccc(F)cc1	inactive	–
CCCCCCCCCCBr	inactive	–
CC(C)CC(C)N (stereo not given)	inactive	–
CCc1ccccc1C	inactive	–
COc1ccc([N+](=O)[O-])cc1O	inactive	–
c1ccc(OCC2CO2)cc1 (stereo not given)	inactive	–
CCc1nn(C)c(C(=O)NCc2ccc(C(C)(C)C)cc2)c1Cl	inactive	–
CCOP(=S)(OCC)OC(Cl)C(Cl)(Cl)Cl (stereo not given)	inactive	–
Cc1cc(C(C)(C)c2cc(C)c(O)c(C)c2)cc(C)c1O	inactive	–
COc1ccc(N)cc1N	inactive	–
c1ccc2c(c1)[nH]c1cnccc12	inactive	–
C[C@@H](Oc1ccc(Cl)cc1Cl)C(=O)O	inactive	–
COCC(=O)N(c1c(C)cccc1C)[C@H](C)C(=O)OC	inactive	–
COC(=O)N(C(=O)N1COC2(C(=O)OC)Cc3cc(Cl)ccc3C2=N1)c1ccc(OC(F)(F)F)cc1 (stereo not given)	inactive	–
Cc1cccc(OP(=O)(Oc2cccc(C)c2)Oc2cccc(C)c2)c1	inactive	–

SMILES	Potency	activity change
CC(C)CC(C)Nc1ccc(Nc2ccccc2)cc1 (stereo not given)	inactive	–
CC(=O)Nc1ccc2c(c1)Cc1ccccc1-2	inactive	–
COc1ccc(/C(=C/C(=O)N2CCOCC2)c2ccc(Cl)cc2)cc1OC	inactive	–
COc1ccc(OC)c(CC(C)N)c1 (stereo not given)	inactive	–
COc1cccc2c1C(=O)c1c(O)c3c(c(O)c1C2=O)C[C@@](O)(C(=O)CO)CC3OC1CC(N2CCOC(OC)C2)C(O)C(C)O1 (stereo not given in full)	inactive	–
Brc1c(Br)c(Br)c(Oc2c(Br)c(Br)c(Br)c(Br)c2Br)c(Br)c1Br	–	-4.12% [at 15.8 µM, hits give high values] (inactive)
CN(C)CCc1c[nH]c2ccc(O)cc12	inactive	–
ClCc1ccccc1CCl	inactive	–
Cc1cc(C)cc(OP(=O)(Oc2cc(C)cc(C)c2)Oc2cc(C)cc(C)c2)c1	inactive	–
CCOC(=O)C1(c2ccccc2)CCN(CCC(C#N)(c2ccccc2)c2ccccc2)CC1	inactive	–
CCCOCC(=Nc1ccc(Cl)cc1C(F)(F)F)n1ccnc1	54.9 µM (active)	–
N#Cc1c(-c2ccc(Cl)cc2)[nH]c(C(F)(F)F)c1Br	inactive	–
CC(=O)[O-].[Tl+]	inactive	–
CC(C)OS(C)(=O)=O	inactive	–
Nc1ccc([N+](=O)[O-])cc1Cl	inactive	–
C[C@]12CC[C@H](O)C[C@H]1CC[C@@H]1[C@@H]2C[C@@H](O)[C@]2(C)[C@@H](C3=CC(=O)OC3)CC[C@]12O	inactive	–
Nc1ccc(Cc2ccc(N)c(Cl)c2)cc1Cl	inactive	–
CC(C)(C)c1ccc(CSc2cnn(C(C)(C)C)c(=O)c2Cl)cc1	inactive	–
Oc1ccc(I)cc1	inactive	–
Oc1ccccc1Br	inactive	–
